# Reference: PubChem BioAssay (Tox21)
# Active and inactive are the calls of the source. The call rests on the fitted dose curve; in most records, active means well fitted curve in the direction sought with a large enough effect in the repeat runs; inconclusive means weak or mixed curves; inactive means flat fitted curve, though single readings scatter.
# Assay: qHTS assay to test for compound auto fluorescence at 590 nm (red) in HepG2 cells (AID 720674)
# Conditions: HepG2 autofluorescence, red 540/590 nm, 1 h; series mostly up to 46 µM
# Text: U.S. Tox21 Program National Center for Advancing Translational Sciences [NCATS] NIH Chemical Genomics Center [NCGC] U.S. Environmental Protection Agency [EPA] National Institutes of Environmental Health Sciences [NIEHS] National Toxicology Program [NTP] U.S. Food and Drug Administration [FDA] Tox21 Assay Overview: Compound auto fluorescence often interferes with screening of the compound library against various biological targets and signaling pathways. Some of these compounds may have fluorophoric properties. Such properties may interfere with the assay outputs resulting in false positives and/or negatives. To decrease such complications and ensure the compound activities are relevant in terms of biological response, the Tox21 10K compound library was screened for auto fluorescence. From the fluorophores used as reporter signals in our screening assays, the auto fluorescence equivalencies of compounds against three fluorophores have been evaluated: Triamterene, Fluorescein and Rose Bengal sodium for blue, green and red fluorescence, respectively. The fluorescence intensities were measured using Excitation/Emission wavelengths at 405/460nm, 485/535nm and 540/590nm for blue, green and red labels, respectively. This assay includes the red fluorescence data.
# Tox21 Assay Protocol Summary: 2,000 HepG2 cells in 5 uL of culture medium (MEM containing 10% FBS) per well were dispensed into black wall/clear bottom 1536-well plates using a Multidrop Combi Dispenser (ThermoFisher Scientific, Waltham, MA). The assay plates were incubated overnight at 37 C to allow cell attachment to the well bottom, followed by the transfer of 23 nL compound or DMSO vehicle by a pintool work station (Kalypsys , San Diego, CA). After the assay plates were incubated for 1 hr at 37 C and 5% CO2, fluorescence intensities in the assay plates were measured by an Envision (PerkinElmer, Shelton, CT) plate reader using three labels for measuring blue, green and red fluorescence at […] 460, 535 and 590 nm respectively.
row,SMILES,outcome
1,C[C@H]1O[C@@H](O[C@H]2CC[C@@]3(C)[C@H](CC[C@@H]4[C@@H]3C[C@@H](O)[C@]3(C)[C@@H](C5=CC(=O)OC5)CC[C@]43O)C2)C[C@H](O)[C@@H]1O[C@H]1C[C@H](O)[C@H](O[C@H]2C[C@H](O)[C@H](O[C@@H]3O[C@H](CO)[C@@H](O)[C@H](O)[C@H]3O)[C@@H](C)O2)[C@@H](C)O1,inactive
2,NC[C@H]1O[C@H](O[C@H]2[C@H](O)[C@@H](O[C@H]3O[C@H](CO)[C@@H](O)[C@H](N)[C@H]3O)[C@H](N)C[C@@H]2N)[C@H](N)C[C@@H]1O,inactive
3,CS(=O)(=O)c1ccc([C@@H](O)[C@@H](COC(=O)CN)NC(=O)C(Cl)Cl)cc1,inactive
4,CNCCC=C1c2ccccc2CCc2ccccc21,inactive
5,CON=C1C[C@]2(C[C@@H]3C[C@@H](C/C=C(\C)C[C@@H](C)/C=C/C=C4\CO[C@@H]5[C@H](O)C(C)=C[C@@H](C(=O)O3)[C@]45O)O2)O[C@H](/C(C)=C/C(C)C)[C@H]1C,inactive
6,CN1CCN(CCCN2c3ccccc3Sc3ccc(Cl)cc32)CC1,inactive
7,Cc1cc(C(=O)NCCc2ccc(S(=O)(=O)NC(=O)NN3CCCCCC3)cc2)no1,inactive
8,CCCC(=O)c1cc(O)c(O)cc1O,inactive
9,c1ccc(-n2cnnn2)cc1,inactive
10,CN1[C@@H](CC(=O)c2ccccc2)CCC[C@H]1C[C@H](O)c1ccccc1,inactive
11,CCC(O)c1ccccc1 (stereo not given),inactive
12,CC[C@H]1OC(=O)C[C@@H](O)[C@H](C)[C@@H](O[C@@H]2O[C@H](C)[C@@H](O[C@H]3C[C@@](C)(O)[C@@H](O)[C@H](C)O3)[C@H](N(C)C)[C@H]2O)[C@@H](CC=O)C[C@@H](C)C(=O)/C=C/C(C)=C/[C@@H]1CO[C@@H]1O[C@H](C)[C@@H](O)[C@@H](OC)[C@H]1OC,inactive
13,CC(=NCc1ccccc1)c1ccccc1O,inactive
14,O=C(O)/C=C/C(O)c1ccc(Cl)cc1 (stereo not given),inactive
15,C(=C\c1ccncc1)/c1ccccc1,inactive
16,CN1C(C(=O)Nc2ccccn2)C(=O)c2sc(Cl)cc2S1(=O)=O (stereo not given),inactive
17,C=C1[C@@H]2CC[C@@H](C2)C1(C)C,inactive
18,N=C(N)c1ccc(/C=C/c2ccc(C(=N)N)cc2O)cc1,inactive
19,COc1cccc2c1[C@@H]1CN(CCCCn3c(=O)[nH]c4c(sc5ncc(-c6ccccc6)nc54)c3=O)C[C@@H]1CO2,inactive
20,CCN(CC)CCNC(=O)c1ccc(NS(C)(=O)=O)cc1,inactive

row,SMILES,outcome
1,CO/N=C(\C(=O)N[C@@H]1C(=O)N2C(C(=O)O)=C(C[N+]3(C)CCCC3)CS[C@H]12)c1csc(N)n1,inactive
2,COc1cc([C@@H]2c3cc4c(cc3[C@@H](O[C@@H]3O[C@@H]5CO[C@@H](C)O[C@H]5[C@H](O)[C@H]3O)[C@H]3COC(=O)[C@H]23)OCO4)cc(OC)c1O,inactive
3,Cc1ccc(Cl)c(N)c1Cl,inactive
4,CC(=O)Nc1ccc(OC(C)=O)cc1,inactive
5,O=P(O)(O)C(O)(Cn1ccnc1)P(=O)(O)O,inactive
6,COc1cc2c(cc1OC)[C@@H](Cc1cc(OC)c(OC)c(OC)c1)[N+](C)(CCCOC(=O)CC/C=C/CCC(=O)OCCC[N+]1(C)CCc3cc(OC)c(OC)cc3[C@H]1Cc1cc(OC)c(OC)c(OC)c1)CC2 (stereo not given in full),inactive
7,CC(C)OC(=O)Nc1ccc2nc(-c3cscn3)[nH]c2c1,inactive
8,COc1cc2c(cc1O)CCN[C@]21CS[C@@H]2c3c(OC(C)=O)c(C)c4c(c3[C@H](COC1=O)N1[C@@H]2[C@H]2c3c(cc(C)c(OC)c3O)C[C@@H]([C@@H]1O)N2C)OCO4,inactive
9,CCOc1ccc([N+](=O)[O-])cc1,inactive
10,CCCOC(=O)c1ccccc1O,inactive
11,O=C1CCC(c2ccccc2)(C2CCN(Cc3ccccc3)CC2)C(=O)N1 (stereo not given),inactive
12,CC1CCCC(C)N1NC(=O)c1ccc(Cl)c(S(N)(=O)=O)c1 (stereo not given),inactive
13,CC(C)(O/N=C(\C(=O)N[C@@H]1C(=O)N2C(C(=O)[O-])=C(C[n+]3ccccc3)CS[C@H]12)c1csc(N)n1)C(=O)O,inactive
14,CO[C@H]1C[C@H](O[C@H]2[C@H](C)[C@@H](O[C@@H]3O[C@H](C)C[C@H](N(C)C)[C@H]3O)[C@@H](C)C[C@]3(CO3)C(=O)[C@H](C)[C@@H](O)[C@@H](C)[C@@H](C)OC(=O)[C@@H]2C)O[C@@H](C)[C@@H]1O,inactive
15,CCCOC(=O)c1ccc(O)cc1,inactive
16,O=C1c2c(O)cccc2[C@H]([C@@H]2O[C@H](CO)[C@@H](O)[C@H](O)[C@H]2O)c2cc(CO)cc(O)c21,inactive
17,CN(C)CCOc1ccc(/C(=C(/CCCl)c2ccccc2)c2ccccc2)cc1,inactive
18,OCC1(CO)COC(C(Cl)(Cl)Cl)OC1,inactive
19,NCC(O)CC(=O)O (stereo not given),inactive
20,Cc1ccc2nc(-c3ccc(N)cc3)sc2c1S(=O)(=O)O,inactive
